Results as given in PubChem BioAssay AID1159580 (chemical genetic matrix, 2015).
Hit rate of the full screen: of about 5,500 compounds, about 2,000 (36%) were called active. Another 18% or so got no clear call; they are omitted. Rule as the data show it: active = normalized growth mostly below about 0.91 (no sharp cut-off); inconclusive = no clear call, values can overlap the other calls; inactive = mostly above about 0.92. This is one part of the list.

Assay: chemical genetic growth profiling, strain panel (AID 1159580);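 also: tested at 20 µM; growth read once vehicle control cultures reached saturation at 30 °C; 1 = growth at the plate median or of vehicle wells; lower values mean less growth of the strain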
Conditions: S. cerevisiae deletion strains, growth OD
[1] = locus YAL013W, strain DEP1, active compounds read low
[2] = locus YBR229C, strain ROT2, active compounds read low
[3] = locus YDL101C, strain DUN1, active compounds read low
[4] = locus YDR150W, strain NUM1, active compounds read low
[5] = locus YEL061C, strain CIN8, active compounds read low
[6] = locus YGR078C, strain PAC10, active compounds read low
[7] = locus YGR229C, strain SMI1, active compounds read low
[8] = locus YHR030C, strain SLT2, active compounds read low
[9] = locus YJR043C, strain POL32, active compounds read low
[10] = locus YLR039C, strain RIC1, active compounds read low
[11] = locus YLR262C, strain YPT6, active compounds read low
[12] = locus YNL153C, strain GIM3, active compounds read low
[13] = locus YPL055C, strain LGE1, active compounds read low
[14] = locus YPL241C, strain CIN2, active compounds read low

Measured: normalized growth

O=c1cc(CO)occ1O
inactive: [1] 1.02 | locus YBR021W, strain FUR4, active compounds read low 1 | [2] 1 | locus YCL029C, strain bik1, active compounds read low 1.02 | locus YDL035C, strain GPR1, active compounds read low 1.03 | locus YDL074C, strain BRE1, active compounds read low 1.03 | [3] 1 | locus YDL134C, strain PPH21, active compounds read low 1.01 | locus YDL185W, strain tfp1, active compounds read low 1.03 | locus YDL192W, strain arf1, active compounds read low 1.02 | locus YDR101C, strain arx1, active compounds read low 1.03 | [4] 1.01 | locus YDR162C, strain NBP2, active compounds read low 1.04 | locus YDR318W, strain mcm21, active compounds read low 1.02 | locus YDR388W, active compounds read low 1.02 | locus YDR502C, strain sam2, active compounds read low 1.03 | [5] 1 | locus YER110C, active compounds read low 1.04 | locus YER155C, strain BEM2, active compounds read low 1 | locus YER167W, strain BCK2, active compounds read low 1.01 | locus YGL078C, strain dbp3, active compounds read low 1.03 | locus YGL086W, strain mad1, active compounds read low 1 | locus YGL248W, strain PDE1, active compounds read low 1 | [6] 1.01 | locus YGR135W, strain pre9, active compounds read low 1.05 | [7] 1.01 | locus YGR252W, strain gcn5, active compounds read low 1.05 | [8] 1 | locus YHR079C, strain IRE1 (second series), active compounds read low 1.03 | locus YHR094C, strain hxt1, active compounds read low 1.02 | locus YHR129C, strain ARP1, active compounds read low 1.01 | locus YHR200W, strain rpn10, active compounds read low 1.03 | locus YIL066C, strain RNR3, active compounds read low 1.01 | locus YIL073C, strain SPO22, active compounds read low 1.15 | locus YIL125W, strain kgd1, active compounds read low 1.02 | locus YIR030C, strain dcg1, active compounds read low 1.02 | locus YJL095W, strain BCK1, active compounds read low 1.02 | locus YJL134W, strain LCB3, active compounds read low 1.01 | locus YJL168C, strain set2, active compounds read low 1.04 | locus YJL187C, strain SWE1 (second series), active compounds read low 1.01 | [9] 1.02 | locus YKL009W, strain mrt4, active compounds read low 1.03 | locus YKL068W, active compounds read low 1.01 | locus YKL085W, strain MDH1 (second series), active compounds read low 1.01 | locus YKL085W, strain MDH1, active compounds read low 1.01 | locus YKR001C, strain vps1, active compounds read low 1.03 | [10] 1.04 | locus YLR058C, strain SHM2, active compounds read low 1 | locus YLR102C, strain apc9, active compounds read low 1.02 | [11] 1.08 | locus YLR268W, strain sec22, active compounds read low 1.02 | locus YLR330W, strain CHS5, active compounds read low 1 | locus YLR342W, strain FKS1 (second series), active compounds read low 1.04 | locus YLR371W, strain rom2, active compounds read low 1.04 | locus YLR418C, strain cdc73, active compounds read low 1.06 | locus YML016C, strain PPZ1, active compounds read low 1 | locus YML032C, strain rad52, active compounds read low 1.04 | locus YML124C, strain tub3, active compounds read low 1.02 | locus YMR078C, strain ctf18, active compounds read low 1.03 | locus YMR223W, strain ubp8, active compounds read low 1.06 | locus YMR307W, strain GAS1, active compounds read low 1.07 | locus YNL067W, strain RPL9B, active compounds read low 1.03 | [12] 1.01 | locus YNL233W, strain BNI4, active compounds read low 1.01 | locus YNL250W, strain rad50, active compounds read low 1.05 | locus YNL271C, strain bni1, active compounds read low 1.02 | locus YNL298W, strain CLA4, active compounds read low 1.04 | locus YNL307C, strain MCK1, active compounds read low 1.03 | locus YNR052C, strain pop2, active compounds read low 1.01 | locus YOL012C, strain htz1 1.34 | locus YOL147C, strain pex11, active compounds read low 1.03 | locus YOR061W, strain CKA2, active compounds read low 1.01 | locus YOR069W, strain VPS5, active compounds read low 1 | locus YOR136W, strain idh2, active compounds read low 1.02 | locus YOR144C, strain elg1, active compounds read low 1.03 | locus YOR184W, strain ser1, active compounds read low 1.04 | locus YOR316C, strain cot1, active compounds read low 1.01 | [13] 1.02 | [14] 1.01 | locus YPR119W, strain clb2, active compounds read low 1.03 | locus YPR141C, strain kar3, active compounds read low 1.01 | locus YPR163C, strain tif3, active compounds read low 1.04 | locus YPR167C, strain met16, active compounds read low 1.02 | strain wtn01, active compounds read low 1.01

CCOC(=O)NC(=O)c1cn(Cc2cccs2)c(=O)[nH]c1=O
inactive: [1] 0.999 | [2] 1.02 | [3] 1 | [4] 1.02 | [5] 0.996 | [6] 0.993 | [7] 0.998 | [8] 1 | locus YHR087W, strain rtc3, active compounds read low 1.01 | locus YJL187C, strain SWE1, active compounds read low 1.01 | [9] 0.988 | locus YJR075W, strain HOC1, active compounds read low 1.01 | [10] 1.01 | locus YLR058C, strain SHM2 (second series), active compounds read low 1.01 | locus YLR085C, strain ARP6, active compounds read low 1.03 | [11] 0.999 | locus YML094W, strain GIM5, active compounds read low 1.01 | locus YMR219W, strain ESC1, active compounds read low 1.01 | locus YMR263W, strain SAP30, active compounds read low 1.01 | locus YNL128W, strain TEP1, active compounds read low 0.984 | [12] 0.983 | locus YNL298W, strain CLA4 (second series), active compounds read low 1.02 | locus YNL322C, strain KRE1, active compounds read low 1 | locus YNR030W, strain Alg12, active compounds read low 1.01 | locus YOL006C, strain TOP1, active compounds read low 0.997 | [13] 1.06 | [14] 1.02 | locus YPR135W, strain CTF4, active compounds read low 0.96
